CtBP-E1A inh – inhibitors of CtBP/E1A interaction. AlphaScreen GST-E1A/His-CtBP binding, 1536-well; active compounds read low. activity change, % (no concentration beside the values). 340,000 tested, 0.49% active. AID 651724; in the data active means activity change below about -65%; inconclusive means mostly about -30% to -63%
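In 5 uL wells, 23 nL compound meets equimolar GST-E1A and His-CtBP (5X stock 125 nM each) for 2 h, 37 °C. Beads (5X, 50 ug/mL) then 1 h, 37 °C, dark.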
HP1b chromo inh – inhibitors of HP1-beta chromodomain binding to methylated histone tails; 390,000 tested, 0.56% active; P83916; Potency, µM (series often up to 114 µM), most hits filed as inhibitors; AlphaScreen HP1-beta / biotin-H3K9me3 peptide binding; further: nearly all actives have a fitted effect of over 70% in size
Target sequence (P83916 whole entry, looked up): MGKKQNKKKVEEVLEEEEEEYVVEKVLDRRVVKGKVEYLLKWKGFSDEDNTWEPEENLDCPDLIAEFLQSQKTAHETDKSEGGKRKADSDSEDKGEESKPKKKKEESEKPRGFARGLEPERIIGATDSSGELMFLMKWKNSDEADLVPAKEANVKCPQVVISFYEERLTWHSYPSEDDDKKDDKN
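Compound inhibition of the preformed complex between 50 nM HP1-beta and 50 nM biotinylated H3K9me3 peptide was read by AlphaScreen. Buffer was PBS pH 7.4 with 0.01% Tween-20. Incubations ran 30 min at room temperature, with 10 ug/mL donor/acceptor beads.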
JMJD2A Tudor inh – blocks the human JMJD2A Tudor domain | O75164 | AlphaScreen JMJD2A-Tudor / H3K4me3 peptide binding | Potency, µM (highest dose often 114 µM), usual class: inhibitors | 390,000 tested, 4.4% active | AID 504339; further: nearly all actives have a fitted effect of over 50% in size
BAZ2B block – inhibitors of human BAZ2B bromodomain; AlphaScreen BAZ2B-H3K14Ac peptide displacement; Q9UIF8; Potency, µM (doses to about 114 µM), hits mostly inhibitors; 360,000 tested, 4.4% active; further: nearly all actives have a fitted effect of over 60% in size
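Inhibition is scored as reduced AlphaScreen emission. The BAZ2B/b-H3(5-23)K14Ac complex (50 nM each) in PBS pH 7.4, 0.01% Tween-20 meets compound (up to 110 uM) for 30 min at RT before bead addition.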
G9a block – G9a (human) methyltransferase inhibition. Q96KQ7. G9a H3K9 monomethylation, AlphaScreen, 2 h. Potency, µM (doses to about 102 µM), actives largely listed as inhibitors. 350,000 tested, 8.8% active. AID 504332; further: nearly all actives have a fitted effect of over 75% in size
Target sequence (Q96KQ7 913-1193 limits assumed): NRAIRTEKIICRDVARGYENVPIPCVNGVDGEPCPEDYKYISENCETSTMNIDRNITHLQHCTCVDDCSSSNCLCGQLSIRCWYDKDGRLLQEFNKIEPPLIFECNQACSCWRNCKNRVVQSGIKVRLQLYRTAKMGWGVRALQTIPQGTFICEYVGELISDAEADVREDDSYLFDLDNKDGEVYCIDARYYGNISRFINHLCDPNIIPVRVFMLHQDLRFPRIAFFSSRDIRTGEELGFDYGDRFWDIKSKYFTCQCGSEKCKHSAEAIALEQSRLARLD
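G9a (20 nM) preincubated 15 min RT with compounds, then 500 nM biotinylated H3K9 peptide and 20 uM SAM added; 2 h RT reaction. Monomethyl-H3K9 product detected by AlphaScreen with anti-H3K9me1 antibody, streptavidin donor and anti-rabbit IgG acceptor beads.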
Six1-Eya2 inh – inhibitors of human Six1/Eya2 interaction. activity change, % (test concentration not listed). 360,000 tested, 0.56% active. AlphaScreen GST-Six1/His-Eya2 binding, biochemical; active compounds read low. AID 651725. Q15475+O00167; in the data active means activity change below about -65%; inconclusive means mostly about -30% to -63%
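GST-Six1 + His-Eya2 (5X stock: 250/500 nM); Tris pH 8.0, 300 mM NaCl, 0.05% BSA, 0.02% Tween 20; GSH donor/Ni acceptor beads; 1 h 37 °C dark; AlphaScreen readout.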
Each line names hits and unclear results; the compound was inactive in the other large screens. This is a sample that favours compounds with a hit; in the whole collection about 10% have one here. Unless noted, the call rests on the fitted dose curve; in most records, active means well fitted inhibition curve with a large enough effect; inconclusive means small, poorly fitted or top-dose-only effect; inactive means no such curve, though single readings can be large or run the other way.

CCOc1ccc(N2C(=O)CC(Sc3nnnn3-c3ccccc3)C2=O)cc1 (stereo not drawn)	G9a block 10µM
CC1(CCl)N([O-])C2=C(CCCC2)[N+]1=O (stereo not drawn)	BAZ2B block 45µM, G9a block 32µM
COc1ccc(Nc2cc(C)nc(NCc3ccccc3)n2)cc1	JMJD2A Tudor inh inconclusive, G9a block 50.1µM
COc1ccccc1-n1ccnc1SCC(=O)NCc1ccco1	JMJD2A Tudor inh 40µM
CCOC(=O)c1ccc(S(=O)(=O)Nc2ccc(N3CCOCC3)cc2)cc1	G9a block 79µM
COc1ccc(OC)c(C=NN=Cc2cc(OC)ccc2OC)c1	none (no result: HP1b chromo inh, JMJD2A Tudor inh, BAZ2B block, G9a block)
COc1ccc(/C=C2\COc3ccccc3C2=O)c(OC)c1	none
O=C(Nc1nc2ccccc2[nH]1)C1CC1	none
Cc1ccc(-c2nn(-c3ccccc3)cc2C2CC(c3cccs3)=NN2C(=O)CCCC(=O)O)cc1 (stereo not drawn)	JMJD2A Tudor inh 71µM, BAZ2B block 79µM, G9a block inconclusive
CCCNC(=O)Nc1ccccc1SC	G9a block 40µM (no result: CtBP-E1A inh)
CCCN(CCC)CCNC(=O)c1sc2nc3n(c(=O)c2c1C)CCCCC3	none (no result: CtBP-E1A inh, Six1-Eya2 inh)
CNS(=O)(=O)c1cccc(C(=O)OCC(=O)c2ccc(S(=O)(=O)N3CCCCC3)cc2)c1	G9a block 28µM
Cc1ccc(CNC(=O)CN2CCCC(C)C2)cc1 (stereo not drawn)	none
O=C(CSc1nc2ccc(Cl)cc2[nH]1)c1ccc2c(c1)OCO2	JMJD2A Tudor inh 22.4µM, BAZ2B block 50.1µM, G9a block 35.5µM
Cc1ccc(NC(=O)C2CCN(C(=O)c3cnn(-c4ccccc4)c3-n3cccc3)CC2)cc1	none (no result: CtBP-E1A inh, Six1-Eya2 inh)
Cc1ccsc1CN(C)c1ncnc2ccc(-c3ccc4c(c3)OCO4)cc12	none (no result: CtBP-E1A inh, HP1b chromo inh, BAZ2B block, G9a block, Six1-Eya2 inh)
CC(C)C(O)(C#CCN1CCCCC1)c1ccccc1 (stereo not drawn)	none
CCN1CCC(O)(/C=C/c2ccc(C(C)C)cc2)C(C(=O)/C=C/c2ccc(C(C)C)cc2)C1 (stereo not drawn)	HP1b chromo inh inconclusive, JMJD2A Tudor inh 31.6µM (no result: BAZ2B block, G9a block)
COc1cc(/C=C/c2cccc[n+]2C)ccc1OCC(=O)Nc1cccc(Cl)c1	BAZ2B block inconclusive, G9a block 50µM
CC1=NC(=O)C(N=Nc2cccc(C(=O)O)c2)N1c1ccccc1 (stereo not drawn)	JMJD2A Tudor inh inconclusive, BAZ2B block 50µM, G9a block inconclusive
Nc1cc([N+](=O)[O-])ccc1Nc1ccccc1	JMJD2A Tudor inh inconclusive, BAZ2B block inconclusive, G9a block 40µM
CCOC(=O)c1ccc(N2C(=O)CC(N(C)CCc3ccc(OC)c(OC)c3)C2=O)cc1 (stereo not drawn)	G9a block 14µM
O=C(c1ccco1)N(Cc1ccc(Cl)cc1)Cc1ccco1	BAZ2B block inconclusive, G9a block 32µM (no result: CtBP-E1A inh)
O=C(CCN1C(=O)/C(=C/c2ccccc2)SC1=S)Nc1cccnc1	none
COc1ccccc1/C=C/C1=NC(=C\C=C/c2ccccc2)/C(=O)O1	HP1b chromo inh inconclusive, JMJD2A Tudor inh 56µM, BAZ2B block inconclusive, G9a block inconclusive
COc1ccc(C(=O)NNC(=O)c2ccccn2)cc1	none (no result: CtBP-E1A inh)
CCN1CCn2c3c(c4cc(Br)ccc42)CCCC31 (stereo not drawn)	CtBP-E1A inh inconclusive (no result: BAZ2B block, G9a block)
COc1ccc(OC)c(C2CC(=O)N3CN(c4ccccc4F)CSC3=C2C#N)c1 (stereo not drawn)	HP1b chromo inh 14µM, JMJD2A Tudor inh 22µM, BAZ2B block 22µM, G9a block 2.2µM
CCN(C(=O)CSc1nnc(Nc2ccccc2C)s1)C1CCS(=O)(=O)C1 (stereo not drawn)	G9a block 50µM
Cc1ccc(-c2ccc(CCC(=O)O)n2-c2cccc(C(=O)O)c2)cc1	G9a block 44.7µM
O=[N+]([O-])c1ccc(Cl)c(S(=O)(=O)Nc2ccc(S(=O)(=O)N3CCOCC3)cc2)c1	G9a block 44.7µM
CC1=NC(=O)C(N=Nc2ccccc2)N1c1ccccc1 (stereo not drawn)	CtBP-E1A inh inconclusive, JMJD2A Tudor inh 11µM, BAZ2B block 8.9µM, G9a block 8.9µM, Six1-Eya2 inh inconclusive
Cc1cc(C)c2c(N)c(C(=O)NNC(=O)c3ccccc3)sc2n1	G9a block 45µM
Cc1cc(C)c(OCCN2CCCC2)c(Cl)c1	G9a block 45µM (no result: CtBP-E1A inh)
CCOc1ccc(NS(=O)(=O)c2ccc3c4c(cccc24)C(=O)N3)cc1	JMJD2A Tudor inh inconclusive (no result: CtBP-E1A inh, Six1-Eya2 inh)
COc1ccc(CN2CCC(C(=O)N3CCCC(C)C3)CC2)cc1OC (stereo not drawn)	JMJD2A Tudor inh 18µM, BAZ2B block 50µM, G9a block 18µM
Cc1ccc(-n2nc(C)cc2NC(=O)CC#N)cc1	none
CC(=O)Nc1cccc(C(=O)OCC(=O)c2ccc(S(=O)(=O)N3CCCCC3)cc2)c1	none
COc1ccc(NCc2ccsc2)cc1	JMJD2A Tudor inh 56µM, BAZ2B block 18µM, G9a block 35µM
CCc1ccc(N2CC(C(=O)N/N=C/c3cc([N+](=O)[O-])ccc3O)CC2=O)cc1 (stereo not drawn)	CtBP-E1A inh -88, JMJD2A Tudor inh 40µM, BAZ2B block 50µM, Six1-Eya2 inh -80
COc1ccc(S(=O)(=O)N2CCN(Cc3ccc4c(c3)OCO4)CC2)c2ccccc12	G9a block 50µM
Cc1cc(F)ccc1NC(=O)CCS(=O)(=O)c1ccc2c(c1)NC(=O)CO2	none (no result: CtBP-E1A inh, Six1-Eya2 inh)
CCOC(=O)C1CCN(C(=O)Cn2cnc3sc(C)c(S(=O)(=O)N4CCC(C)CC4)c3c2=O)CC1	none
COc1ccc(/C=C2\SC(=S)N(CCCC(=O)N3CCCCC3CCO)C2=O)cc1 (stereo not drawn)	CtBP-E1A inh inconclusive, JMJD2A Tudor inh 35µM, BAZ2B block 7.9µM
COc1cc(C2C(C(C)=O)=C(O)C(=O)N2CCN(C)C)ccc1O (stereo not drawn)	none
Cc1nonc1NC(=O)CSc1nnc(-c2ccoc2C)n1CC(C)C	G9a block inconclusive
CCc1ccc(CNCc2c(C(=O)O)n(Cc3cccc(F)c3)c3cc(OC)ccc23)cc1	none (no result: CtBP-E1A inh, Six1-Eya2 inh)
O=c1[nH][nH]c(-c2ccccc2O)c1C(C[N+](=O)[O-])c1ccc(Cl)cc1Cl (stereo not drawn)	BAZ2B block inconclusive
N#Cc1c(NC(=O)c2cnn3cccnc23)sc2c1CCCC2	G9a block 40µM
Cc1ccc2oc(=O)c(/C=C(\O)CC(C)C)nc2c1	G9a block 50.1µM
C=CCn1c(C)nnc1SCC(=O)Nc1oc(C)c2c(C)n[nH]c(=O)c12	G9a block 31.6µM
O=c1c2cc(NC(=S)N3CCCC3)ccc2nc2n1CCCCC2	none
Cc1cc2cc(CNC(=O)c3cccs3)ccc2n1C	JMJD2A Tudor inh inconclusive, BAZ2B block 50µM, G9a block 50µM (no result: CtBP-E1A inh)
CC(=O)C1=C(O)C(=O)N(c2ccc(S(N)(=O)=O)cc2)C1c1cccc([N+](=O)[O-])c1 (stereo not drawn)	G9a block 50µM
